Experimental data as given in PubChem BioAssay.
The source made the active and inactive calls.

Legend:
[1] = target: Albumin (Bos taurus) (UniProt P02769); assay: compounds binding labelled BSA control protein – biochemical, small-molecule microarray, Alexa647 label, 635/667 nm fluorescence, artefact control for SMM control protein annotation, profiling panel (AID 1118); conditions: BSA-A647 binding, fluorescence 635 nm, higher = more signal;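 further: score merges 667 nm emission intensity and signal-to-noise per printed compound spot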
[2] = probe aXIP binding to arrayed compounds – biochemical, NeuroSMM set, 635/667 nm fluorescence, primary screen (AID 1119); conditions: small-molecule microarray, higher = more signal, called active from +8 up or from −8 down;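 further: probe is the protein aXip251-270 applied at 1 µg/mL to compound-printed slides; binding of probe to printed compounds measured as 667 nm fluorescence plus signal to noise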
[3] = probe aNOTCH3 binding on compound microarray – biochemical, small-molecule microarray, 635/667 nm fluorescence, primary screen (AID 1120); conditions: higher = more signal;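 further: probe is a biotin-tagged antibody raised against NOTCH3 rather than NOTCH3 protein; score merges spot fluorescence near 667 nm with spot signal to noise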
[4] = probe aNOTCH2 binding on compound microarray – biochemical, small-molecule microarray, 635/667 nm fluorescence, primary screen (AID 1121); conditions: higher = more signal;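 further: score merges feature fluorescence read at 667 nm with its signal to noise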
[5] = target: Carbonic anhydrase 2 (Homo sapiens) (UniProt P00918); assay: compounds binding carbonic anhydrase 2 – biochemical, small-molecule microarray, Alexa647-labelled CAII, profiling panel (AID 1122); conditions: CAII-A647 binding fluorescence, higher = more signal
[6] = COS7 lysate on small-molecule microarray, probe aHis, 635 nm (AID 1123); conditions: COS7 cell lysate, fluorescence, higher = more signal;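 further: z-score combines 667nm fluorescence intensity with signal-to-noise per printed compound spot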
[7] = probe aLAP1 signal on lysate-treated microarray – cell lysate, small-molecule microarray, COS7 lysate, primary screen (AID 1124); conditions: probe aLAP1, fluorescence, higher = more signal;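 further: lysate comes from COS7 cells expressing LAP1 and is applied at 0.3 µg/mL; score merges spot fluorescence near 667 nm with signal-to-noise over triplicate slides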
[8] = system: Sam68 (KHDRBS1); assay: compounds binding KHDRBS1 protein – biochemical, small-molecule microarray, 635 nm fluorescence, primary screen (AID 1125); conditions: higher = more signal;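 further: score merges 667 nm channel intensity with signal to noise over triplicate slides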
[9] = system: Chordin-like protein 2 (CHRDL2); assay: compounds binding chordin-like 2 – biochemical, small-molecule microarray, 635 nm fluorescence, primary screen (AID 1126); conditions: fluorescence 635 nm, higher = more signal;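 further: printed compound slides probed with Chrdl2 protein at 4 µg/mL for 1 h at 4 C; score merges 667 nm emission intensity with signal to noise over three replicate slides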
[10] = target: Concanavalin-A (Canavalia ensiformis) (UniProt P02866); assay: compounds binding concanavalin A lectin – biochemical, small-molecule microarray, Alexa647 label, 635 nm, artefact control for SMM control protein annotation, primary screen (AID 1127); conditions: ConA-A647 binding fluorescence, higher = more signal;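 further: z combines 667 nm emission intensity with signal-to-noise across three replicate slides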
[11] = compounds binding Alexa647 anti-His antibody – biochemical, small-molecule microarray, 635 nm fluorescence, artefact control for SMM control protein annotation, primary screen (AID 1128); conditions: higher = more signal;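 further: score merges feature fluorescence with signal-to-noise for each printed compound spot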
[12] = system: Human papillomavirus type 1a E7 protein (residues 1-88); assay: HPV1a E7 small-molecule binders, primary screen, biochemical, small-molecule microarray, residues 1-88, 635 nm (AID 1129); conditions: small-molecule microarray binding, fluorescence 635 nm; higher = more signal
[13] = target: Focal adhesion kinase 1 (Homo sapiens) (UniProt Q05397); assay: PTK2 protein binding on printed compound slides – biochemical, small-molecule microarray, 635/667 nm fluorescence, BSA, DTT, primary screen (AID 1130); conditions: 635 nm fluorescence, higher = more signal;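 further: composite of spot emission at 667 nm and signal to noise over triplicate slides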
[14] = system: Fibrinogen (Alexa647-labelled); assay: Alexa647-fibrinogen binding to printed small molecules – biochemical, small-molecule microarray, 635/667 nm fluorescence, artefact control for SMM control-protein annotation, profiling panel (AID 1131); conditions: fibrinogen-A647 binding fluorescence, higher = more signal;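 further: z-score merges 667 nm fluorescence with per-spot signal-to-noise over triplicate slides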
[15] = target: Follistatin (Homo sapiens) (UniProt P19883); assay: FST protein binding to printed compounds – biochemical, small-molecule microarray, 635/667 nm fluorescence, primary screen (AID 1132); conditions: 635 nm fluorescence, higher = more signal
[16] = target: Fibroblast growth factor 2 (Homo sapiens) (UniProt P09038); assay: basic fibroblast growth factor binding to printed compounds – biochemical, small-molecule microarray, 635/667 nm fluorescence, primary screen (AID 1133); conditions: FGF2, fluorescence 635/667, higher = more signal
[17] = JC-1 mitochondrial potential readout, lung cancer cells – cell-based, A549, JC-1 fluorescence, basal, 24 h, 100 nL, profiling panel (AID 1138); conditions: higher = more signal;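 further: A549 lung adenocarcinoma cells under basal conditions with no added stimulus; test concentration not given here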
[18] = system: Lefty1; assay: Lefty1 protein binding to printed compounds – biochemical, small-molecule microarray, 635/667 nm fluorescence, primary screen (AID 1139); conditions: fluorescence 635/667, higher = more signal
[19] = system: wheat germ agglutinin (Triticum aestivum), Alexa647-labelled; assay: Alexa647-WGA lectin binding to printed small molecules – biochemical, small-molecule microarray, 635/667 nm fluorescence, artefact control for SMM control-protein annotation, profiling panel (AID 1140); conditions: WGA-A647 binding, 635 nm fluorescence, higher = more signal;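 further: score merges 667 nm feature emission with signal to noise over triplicate slides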
[20] = target: Luciferin 4-monooxygenase (Photinus pyralis) (UniProt P08659); assay: inhibition of purified Photinus pyralis luciferase – biochemical, luminescence, purified enzyme, 2006 set, primary screen (AID 1141); conditions: purified firefly luciferase, SteadyGlo luminescence, 30 min; higher = more signal, called active from +8 up or from −8 down;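 further: cell-free assay with purified firefly luciferase at 100 ng per well in PBS; test concentration not given here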
Sequence of Luciferin 4-monooxygenase (Photinus pyralis) (P08659 whole entry, looked up): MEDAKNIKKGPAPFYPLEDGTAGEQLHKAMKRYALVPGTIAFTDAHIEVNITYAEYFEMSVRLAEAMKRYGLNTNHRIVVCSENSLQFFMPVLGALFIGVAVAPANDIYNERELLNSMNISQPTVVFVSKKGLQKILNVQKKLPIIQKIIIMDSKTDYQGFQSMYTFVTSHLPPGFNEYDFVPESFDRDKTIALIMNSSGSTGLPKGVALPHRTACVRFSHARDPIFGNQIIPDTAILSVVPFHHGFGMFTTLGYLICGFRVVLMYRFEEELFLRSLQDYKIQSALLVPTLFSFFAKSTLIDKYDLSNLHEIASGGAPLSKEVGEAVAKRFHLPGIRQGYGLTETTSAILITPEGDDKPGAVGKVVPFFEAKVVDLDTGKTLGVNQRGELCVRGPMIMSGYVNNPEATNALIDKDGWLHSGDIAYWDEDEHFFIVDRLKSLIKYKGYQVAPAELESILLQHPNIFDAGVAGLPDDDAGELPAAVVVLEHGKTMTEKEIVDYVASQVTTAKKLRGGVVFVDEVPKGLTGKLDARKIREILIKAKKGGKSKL

Sequence of Focal adhesion kinase 1 (Homo sapiens) (Q05397 whole entry, looked up): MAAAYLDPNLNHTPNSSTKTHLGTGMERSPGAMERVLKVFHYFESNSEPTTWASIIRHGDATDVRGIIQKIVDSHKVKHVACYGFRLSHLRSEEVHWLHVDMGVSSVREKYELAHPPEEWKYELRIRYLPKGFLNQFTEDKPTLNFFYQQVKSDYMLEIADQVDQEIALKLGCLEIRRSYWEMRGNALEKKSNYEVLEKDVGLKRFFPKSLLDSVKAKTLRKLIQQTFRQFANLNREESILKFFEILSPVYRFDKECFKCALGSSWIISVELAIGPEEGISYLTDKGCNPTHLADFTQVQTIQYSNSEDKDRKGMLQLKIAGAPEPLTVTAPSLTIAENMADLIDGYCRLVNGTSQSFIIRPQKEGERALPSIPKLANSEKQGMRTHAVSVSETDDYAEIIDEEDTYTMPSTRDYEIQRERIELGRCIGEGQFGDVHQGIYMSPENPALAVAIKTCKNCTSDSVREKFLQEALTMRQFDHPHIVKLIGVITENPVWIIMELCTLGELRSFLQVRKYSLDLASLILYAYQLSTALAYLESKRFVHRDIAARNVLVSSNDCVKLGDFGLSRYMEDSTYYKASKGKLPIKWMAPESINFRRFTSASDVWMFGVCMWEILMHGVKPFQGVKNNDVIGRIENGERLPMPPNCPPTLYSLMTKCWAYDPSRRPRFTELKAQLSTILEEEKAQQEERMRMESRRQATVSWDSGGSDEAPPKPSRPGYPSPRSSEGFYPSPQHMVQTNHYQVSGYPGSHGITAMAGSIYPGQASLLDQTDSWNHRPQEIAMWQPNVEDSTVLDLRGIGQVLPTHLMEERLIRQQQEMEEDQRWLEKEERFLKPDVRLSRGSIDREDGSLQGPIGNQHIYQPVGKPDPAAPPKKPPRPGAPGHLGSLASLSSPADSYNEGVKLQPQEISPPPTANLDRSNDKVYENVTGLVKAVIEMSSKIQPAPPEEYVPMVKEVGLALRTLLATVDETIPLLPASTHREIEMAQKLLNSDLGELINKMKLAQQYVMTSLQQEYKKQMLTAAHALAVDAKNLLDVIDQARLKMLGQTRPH
Sequence of Albumin (Bos taurus) (P02769 whole entry, looked up): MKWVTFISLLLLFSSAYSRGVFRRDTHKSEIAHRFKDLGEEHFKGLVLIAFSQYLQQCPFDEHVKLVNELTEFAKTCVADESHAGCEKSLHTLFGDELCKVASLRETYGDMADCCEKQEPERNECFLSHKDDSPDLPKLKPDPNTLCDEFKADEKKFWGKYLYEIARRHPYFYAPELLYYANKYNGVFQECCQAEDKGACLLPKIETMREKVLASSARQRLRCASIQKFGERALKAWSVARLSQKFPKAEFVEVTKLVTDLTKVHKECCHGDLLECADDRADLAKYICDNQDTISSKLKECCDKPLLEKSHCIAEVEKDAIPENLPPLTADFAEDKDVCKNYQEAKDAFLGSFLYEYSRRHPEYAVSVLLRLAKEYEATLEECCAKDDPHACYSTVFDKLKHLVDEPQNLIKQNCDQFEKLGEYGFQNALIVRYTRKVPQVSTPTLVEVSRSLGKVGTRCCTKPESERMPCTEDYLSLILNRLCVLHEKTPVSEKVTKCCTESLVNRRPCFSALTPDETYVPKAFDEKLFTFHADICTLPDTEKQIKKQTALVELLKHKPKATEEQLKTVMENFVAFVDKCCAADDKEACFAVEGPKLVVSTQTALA
Sequence of Follistatin (Homo sapiens) (P19883 whole entry, looked up): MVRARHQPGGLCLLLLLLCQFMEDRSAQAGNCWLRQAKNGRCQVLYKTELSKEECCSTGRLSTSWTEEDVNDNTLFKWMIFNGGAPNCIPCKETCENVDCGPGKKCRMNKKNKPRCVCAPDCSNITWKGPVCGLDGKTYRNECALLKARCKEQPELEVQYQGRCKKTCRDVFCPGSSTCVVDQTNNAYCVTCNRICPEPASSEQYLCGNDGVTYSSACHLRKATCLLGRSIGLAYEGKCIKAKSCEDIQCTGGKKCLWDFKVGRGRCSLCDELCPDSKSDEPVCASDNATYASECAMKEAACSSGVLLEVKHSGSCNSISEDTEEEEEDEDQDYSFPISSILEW
Sequence of Fibroblast growth factor 2 (Homo sapiens) (P09038 whole entry, looked up): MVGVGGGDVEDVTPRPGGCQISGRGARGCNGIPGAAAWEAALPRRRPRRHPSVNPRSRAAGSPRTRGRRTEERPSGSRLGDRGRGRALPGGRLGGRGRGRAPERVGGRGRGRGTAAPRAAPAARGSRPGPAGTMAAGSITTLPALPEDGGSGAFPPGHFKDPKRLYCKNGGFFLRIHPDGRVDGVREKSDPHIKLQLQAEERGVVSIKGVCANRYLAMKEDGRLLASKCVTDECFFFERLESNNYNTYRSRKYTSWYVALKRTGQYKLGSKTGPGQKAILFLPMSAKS
Sequence of Concanavalin-A (Canavalia ensiformis) (P02866 whole entry, looked up): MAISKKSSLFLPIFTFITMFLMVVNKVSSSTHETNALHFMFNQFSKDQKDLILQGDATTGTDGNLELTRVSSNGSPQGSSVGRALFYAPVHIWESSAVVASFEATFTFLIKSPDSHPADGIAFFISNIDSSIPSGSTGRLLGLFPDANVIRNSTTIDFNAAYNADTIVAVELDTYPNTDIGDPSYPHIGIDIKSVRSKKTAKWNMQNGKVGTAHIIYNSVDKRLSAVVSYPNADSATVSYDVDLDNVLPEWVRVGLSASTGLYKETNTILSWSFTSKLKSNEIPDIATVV

| SMILES | composite z-score [1] | composite Z-score [2] | composite z-score [3] | composite z-score [4] | composite z-score [5] | composite z-score [6] | composite z-score [7] | composite z-score [8] | composite z-score [9] | composite z-score [10] | composite z-score [11] | composite z-score [12] | composite z-score [13] | composite z-score [14] | composite z-score [15] | composite z-score [16] | z-score [17] | composite z-score [18] | composite z-score [19] | z-score [20] |
| --- | --- | --- | --- | --- | --- | --- | --- | --- | --- | --- | --- | --- | --- | --- | --- | --- | --- | --- | --- | --- |
| NC(=O)N1C(=O)C2C(C1=O)C1C=C(CCCO)C2C(C2CC2)N1Cc1sc2ccccc2c1Cl (stereo not given) | 0.758 | 0.121 (inactive) | -0.0362 | -0.15 | 0.616 | 1.19 | 0.979 | 1.15 | -0.0285 | 1.11 | 2.4 | 0.802 | 0.284 | 0.795 | 0.539 | 0.983 | 0.898 | 0.587 | 0.661 | -2.2 (inactive) |
| CCCCN1CC=CC23O[C@@H]4/C=C\CCCOC(=O)C4[C@H]2C(=O)N(C(CO)C(C)C)[C@@H]3C1=O (stereo not given in full) | -0.745 | -0.108 (inactive) | -0.0339 | -0.0504 | 0.781 | 0.0745 | -0.158 | 0.239 | -0.0768 | -0.592 | 0.0807 | -0.654 | -0.192 | -0.458 | 0.0549 | 0.0877 | -0.455 | 0.249 | -0.0096 | -0.0573 (inactive) |
| CC1CC/C=C\[C@H]2OC34C=CCN(c5ccc(Cl)cc5)C(=O)[C@H]3N(CCCCCCO)C(=O)[C@]4(C)C2C(=O)O1 (stereo not given in full) | -0.685 | 0.0185 (inactive) | -0.314 | 0.309 | 0.3 | 0.383 | -0.17 | -0.552 | -0.742 | -0.241 | 0.867 | -0.629 | -0.487 | -0.87 | -0.518 | -0.662 | 1 | -0.629 | -0.988 | -1.55 (inactive) |
| CC(C)NC(=O)[C@@]1(C)c2ccccc2C(=O)N(Cc2ccccc2)[C@H]1c1ccc(CO)cc1 | 0.489 | -0.621 (inactive) | -0.432 | -0.153 | 0.692 | 1.86 | 0.329 | 0.696 | -1.6 | 0.537 | 2.31 | 0.244 | -0.226 | -0.722 | -0.4 | -0.719 | 0.648 | -0.189 | 0.948 | -1.09 (inactive) |
| Cc1ccc(N2C(=O)c3ccccc3[C@](C)(C(=O)NCCCN(C)C)[C@@H]2c2ccc(CO)cc2)nc1 | 0.656 | -0.392 (inactive) | -0.0984 | -0.13 | 0.281 | 0.93 | -0.728 | 0.276 | -1.19 | 0.0368 | -0.479 | -0.254 | 0.304 | -0.18 | 0.351 | -1.21 | 0.361 | -0.28 | -0.0926 | -0.156 (inactive) |
| CCOC(=O)C1=CC[C@@H](c2ccccc2)N(S(=O)(=O)c2ccc(C)cc2)[C@H]1c1ccccc1I | 0.856 | 0.008 (inactive) | 1.02 | -0.0226 | 0.649 | 0.842 | 0.748 | 0.875 | -0.131 | 1.01 | 1.5 | 1.21 | 0.475 | 0.995 | 0.923 | 0.184 | 1.27 | -0.163 | 1.01 | 1.55 (inactive) |
| NCCCCCCNC(=O)[C@@H]1C[C@@H]2C(=O)N3CCC[C@H]3C(=O)N2[C@@H]1c1cccc(OCCO)c1 | 0.81 | 2.71 (inactive) | 0.113 | -0.15 | 0.709 | 0.729 | 1.02 | 0.462 | 1.16 | 1.14 | 2.14 | 0.894 | 0.0676 | 0.882 | 0.832 | 1.16 | -0.383 | 1.24 | 0.938 | -0.268 (inactive) |
| C=CCNC(=O)[C@@H]1[C@H]2C(=O)O[C@H](c3ccccc3)[C@H](c3ccccc3)N2[C@H](c2ccc(OCCO)cc2)[C@@]12C(=O)Nc1ccc(C#CC3(O)CCCCCC3)cc12 | 0.692 | -0.058 (inactive) | 0.13 | -0.11 | 0.42 | 1.86 | 0.637 | 1.3 | 0.253 | 1.19 | 2.64 | 1.18 | 0.245 | 0.891 | 1.34 | 0.755 | -1.21 | 0.497 | 1.04 | -0.467 (inactive) |
| COCCCNC(=O)[C@@]1(CCC(=O)OC(C)(C)C)COC(c2ccc(OCCCO)cc2)=N1 | 0.483 | 0.507 (inactive) | 0.133 | -0.0485 | 0.619 | 3 | 0.504 | 1.28 | -0.42 | 0.286 | 0.839 | 1.27 | 0.403 | 1.04 | 0.636 | 0.502 | -0.274 | -0.322 | 0.386 | 0.75 (inactive) |
| CCCC=C(CCC)[C@@H](NC(=O)c1ccc(C(F)(F)F)cc1)c1ccc(C(F)(F)F)cc1 | 1.01 | -0.523 (inactive) | 0.326 | 0.105 | 0.205 | 2.94 | -0.0554 | 1.31 | -0.748 | 1.07 | 0.549 | 1.23 | 0.156 | 1 | 0.384 | -0.635 | 2.65 | 0.131 | 1.38 | 2.29 (inactive) |
| CN1C(=O)[C@@H]2[C@@H](CC(COc3ccccc3)=C3[C@@H](CCc4ccccc4)OB(O)C[C@@H]32)C1=O | -0.062 | 0.581 (inactive) | 0.135 | -0.0073 | 0.229 | 0.71 | 0.809 | 0.31 | -0.102 | -0.0514 | -0.526 | -0.211 | -0.175 | 0.48 | 0.127 | -0.0572 | 0.208 | -0.0163 | 0.469 | -0.326 (inactive) |
